Inconclusive results are not listed. Activity calls are given as the source filed them. Calls come from the whole dose curve; as a rule, active = well fitted curve in either direction with a large enough effect (not every such curve was filed as active); inconclusive = small, poorly fitted or top-dose-only effect, or another doubt; inactive = flat fitted curve, though single readings scatter.

A short description of the assay: AP1 Signaling Pathway (AID 357). The conditions noted are these: ME-180 (cervical carcinoma) AP-1-bla reporter, EGF-induced, beta-lactamase ratio, 5 h; series mostly up to 17.2 µM. Summed up: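 AP-1-bla ME-180 cells with beta-lactamase reporter under AP-1 response element, stimulated with EC50 EGF; compounds titrated, 5 hours at 37 degrees Celsius. CCF4 read at 460/530 nm ratio; positive and negative modulators judged by AC50.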
On to `C[N+]1(C)CCC(=C(c2ccccc2)c2ccccc2)CC1`, for which the result was inactive.
For the molecule `O=C1C(O)=C(O)C(=O)C(O)=C1O`, the outcome was inactive.
Take `CCN(CC)CCNc1ccc(CO)c2sc3ccccc3c(=O)c12`: the result was inactive.
For the molecule `CC(=O)OCC(=O)[C@H]1CC[C@H]2[C@@H]3CCC4=CC(=O)CC[C@]4(C)[C@H]3CC[C@]12C`, the result was inactive.
Take `CN(C)CCC[C@@]1(c2ccc(F)cc2)OCc2cc(C#N)ccc21`: the result was inactive.
For `Cc1c(-c2ccccc2)oc2c(C(=O)OCCN3CCCCC3)cccc2c1=O`, the outcome was inactive.
With `CC(=O)O[C@]1(C(C)=O)CC[C@H]2[C@@H]3C=C(C)C4=CC(=O)CC[C@]4(C)[C@H]3CC[C@@]21C` the entry was “inactive”.
With `COc1ccc(C(Cl)=C(c2ccc(OC)cc2)c2ccc(OC)cc2)cc1`, the outcome was inactive.
Consider `Cc1cc(-c2ccccc2)nnc1NCCN1CCOCC1`, for which the outcome was inactive.
Consider `CC(C)(C)NC[C@H](O)COc1cccc2c1CCCC2=O`, for which the result was inactive.
`N=C(N)N1CCc2ccccc2C1`: the result was inactive.
Regarding `CCOC(=O)c1ccc(N)cc1`, the result was inactive.
`CCN(CC)CCNC(=O)c1cc(Br)c(N)cc1OC`: the result was inactive.
As for `CN1CCC[C@@H]1CCO[C@](C)(c1ccccc1)c1ccc(Cl)cc1`, the result was inactive.
Take `NC(N)=NCc1cccc(I)c1`: the result was inactive.
Turning to `O=c1[nH]c(=O)n([C@H]2C[C@H](O)[C@@H](CO)O2)cc1F`, the result was inactive.

These data come from PubChem BioAssay (NCATS).
